# Laboratory results published in PubChem BioAssay.
# Molecular target: Tumor necrosis factor receptor superfamily member 10B (Homo sapiens) (UniProt O14763)
# Assay: viability loss of caspase-8 NB7 cells with TRAIL – with/without TRAIL, luminescence panel, confirmation (AID 651596)
# Conditions: NB7 neuroblastoma + caspase-8, TRAIL sensitization, NB7 Caspase-8, with TRAIL, mean of runs, at 10 µM, stronger effect = higher value
# Tumor necrosis factor receptor superfamily member 10B (Homo sapiens), sequence (O14763 whole entry, looked up): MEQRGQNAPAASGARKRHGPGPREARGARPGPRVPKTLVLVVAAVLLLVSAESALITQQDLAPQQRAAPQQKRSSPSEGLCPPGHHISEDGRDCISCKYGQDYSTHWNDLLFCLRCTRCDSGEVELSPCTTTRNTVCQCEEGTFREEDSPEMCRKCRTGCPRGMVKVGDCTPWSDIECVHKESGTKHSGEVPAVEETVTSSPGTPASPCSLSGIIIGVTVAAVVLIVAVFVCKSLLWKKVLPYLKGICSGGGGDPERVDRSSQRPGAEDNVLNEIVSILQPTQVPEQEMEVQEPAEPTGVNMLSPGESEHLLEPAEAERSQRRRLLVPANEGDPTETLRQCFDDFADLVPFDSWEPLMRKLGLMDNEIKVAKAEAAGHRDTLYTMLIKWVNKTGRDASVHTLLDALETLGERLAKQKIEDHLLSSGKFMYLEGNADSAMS
row,Compound,activity
1,O=C(Nc1ccc(-c2nc3ccccc3[nH]2)cc1)C1CCCO1 (stereo not given),79.5%
2,Cc1ccccc1C(=O)Nc1nnc(SCC(=O)NC2CC2)s1,48.7%
3,Nc1nc(N)c2cc(CNc3ccc(Cl)c(Cl)c3)ccc2n1,85.2%
4,COc1ccc2nc(Nc3nc(-c4cc5ccccc5oc4=O)cs3)sc2c1,50.4%
5,Cn1c(/C=C/c2ccc([N+](=O)[O-])o2)nc2ccccc2c1=O,50.8%
6,CCOc1ccc(C(=O)Nc2cc(C)ccn2)cc1,95.2%
7,COc1ccccc1/C=C/C(=O)Nc1ccc2c(c1)OCCO2,66.6%
8,Cc1cc(=O)n2[nH]c(-c3ccc(F)cc3)nc2n1,44.8%
9,C[n+]1c(-c2ccccc2)cc2c(=Cc3ccccc3)c3ccccc3n21,73.1%
10,CC(=O)n1cc(N(C(=O)CCl)c2ccc([N+](=O)[O-])cc2)c2ccccc21,97.8%
11,CC(C)(C)OC(=O)NCc1ccc(NC(=O)c2nc[nH]c2C(=O)NCCCCNC(=O)c2[nH]cnc2C(=O)Nc2ccc(CNC(=O)OC(C)(C)C)cc2)cc1,95.1%
12,CCCCCCCCCCn1ccc(=N)cc1,84%
13,O=c1c2ccccc2oc2ccc(C#CC3(O)CCCCC3)cc12,86.2%
14,O=S1(=O)CC(c2ccccc2)=NN=C(c2ccccc2)C1,79%
15,COc1ccc(C(=O)Nc2cccc(/C=C/c3nc4ccccc4c(=O)[nH]3)c2)cc1,73.5%
16,COc1ccc(/C=N/Nc2nnc(Cc3ccccc3)c(=O)[nH]2)cc1OC,60.6%
17,COCCOCCn1c(/C=C/c2ccccc2)nc2ccccc21,65.4%
18,CC(C)(C)C1CCc2sc(C(=O)NNC(=O)CCl)cc2C1 (stereo not given),98.8%
19,Cc1ccc(-c2cc(C(=O)N/N=C/c3cccnc3)c3ccccc3n2)cc1C,43.9%
20,O=C(Nc1ccc2c(c1)OCCO2)c1ccc(Cl)cc1,66.3%

row,Compound,activity
1,Cc1cc(C)c2c(c1)/C(=C/C(=O)c1ccc(Br)s1)C(=O)N2,91.8%
2,COC(=O)c1ccccc1NC(=O)c1nc(S(=O)(=O)Cc2ccccc2)ncc1Cl,84.1%
3,COC(=O)c1ccc(NC(=O)C(=O)c2cccn2C)cc1,59.5%
4,COc1cccc2sc(N(C)c3ccccc3)nc12,58.3%
5,COc1cccc2c1C(CO)N1C(C#N)C3CC(C(=O)O)C(C1C2)N3C (stereo not given),59.9%
6,C/C(=N\Nc1nc2ccccc2[nH]1)c1ccc(N2CCOCC2)cc1,80.9%
7,Clc1ccc(-n2cnc3c(Cl)ncnc32)cc1Cl,71.7%
8,Cc1ccnc(NC(=O)/C=C/c2cccs2)c1,84.1%
9,CC(C)(C)c1ccc(-c2nc3cc(N)ccc3o2)cc1,81.9%
10,C/C(=N\NC(=O)c1ccc(F)cc1)c1ccccn1,44.9%
11,COc1ccc(C(=O)Nc2cc(C)on2)cc1,49.3%
12,COc1ccc(C(C(=O)NC2CCCC2)N(C(=O)c2snc(-c3ccc(F)cc3)c2N)c2ccc(F)cc2)cc1 (stereo not given),50.3%
13,COc1ccc2nc(-c3ccc(F)cc3)sc2c1,68.2%
14,O=C(N/N=C/c1ccc(-c2cccc(C(F)(F)F)c2)o1)c1cccc(F)c1,62.7%
15,O=C1C(=C2CCc3ccccc32)Cc2ccccc21,41.5%
16,Cc1ccc(/C=N/NC(=O)c2cc(C)oc2C)cc1,45.1%
17,CCn1c(=O)c([N+](=O)[O-])c(Cl)c2ccccc21,83.6%
18,O=C(Nc1ccc2c(c1)OCCO2)c1ccccn1,75.8%
19,C/C(=N\NC(=O)c1ccncc1)c1cccc(NC(=O)c2ccc(C(C)(C)C)cc2)c1,85.5%
20,O=C(Nc1nc2ccccc2[nH]1)c1ccc([N+](=O)[O-])cc1,53.4%

# Tested on: not listed separately
# Assay: as above
# Conditions: NB7 neuroblastoma + caspase-8, without TRAIL, NB7 Caspase-8, without TRAIL, mean of runs, at 10 µM
row,Compound,activity
1,O=C(Nc1ccc(-c2nc3ccccc3[nH]2)cc1)C1CCCO1 (stereo not given),71%
2,Cc1ccccc1C(=O)Nc1nnc(SCC(=O)NC2CC2)s1,45.2%
3,Nc1nc(N)c2cc(CNc3ccc(Cl)c(Cl)c3)ccc2n1,73.4%
4,COc1ccc2nc(Nc3nc(-c4cc5ccccc5oc4=O)cs3)sc2c1,47.4%
5,Cn1c(/C=C/c2ccc([N+](=O)[O-])o2)nc2ccccc2c1=O,73.9%
6,CCOc1ccc(C(=O)Nc2cc(C)ccn2)cc1,96.3%
7,COc1ccccc1/C=C/C(=O)Nc1ccc2c(c1)OCCO2,73.5%
8,Cc1cc(=O)n2[nH]c(-c3ccc(F)cc3)nc2n1,42.6%
9,C[n+]1c(-c2ccccc2)cc2c(=Cc3ccccc3)c3ccccc3n21,75.4%
10,CC(=O)n1cc(N(C(=O)CCl)c2ccc([N+](=O)[O-])cc2)c2ccccc21,99.3%
11,CC(C)(C)OC(=O)NCc1ccc(NC(=O)c2nc[nH]c2C(=O)NCCCCNC(=O)c2[nH]cnc2C(=O)Nc2ccc(CNC(=O)OC(C)(C)C)cc2)cc1,96.2%
12,CCCCCCCCCCn1ccc(=N)cc1,68.3%
13,O=c1c2ccccc2oc2ccc(C#CC3(O)CCCCC3)cc12,84.8%
14,O=S1(=O)CC(c2ccccc2)=NN=C(c2ccccc2)C1,75.8%
15,COc1ccc(C(=O)Nc2cccc(/C=C/c3nc4ccccc4c(=O)[nH]3)c2)cc1,60.9%
16,COc1ccc(/C=N/Nc2nnc(Cc3ccccc3)c(=O)[nH]2)cc1OC,59.2%
17,COCCOCCn1c(/C=C/c2ccccc2)nc2ccccc21,77.1%
18,CC(C)(C)C1CCc2sc(C(=O)NNC(=O)CCl)cc2C1 (stereo not given),95.6%
19,Cc1ccc(-c2cc(C(=O)N/N=C/c3cccnc3)c3ccccc3n2)cc1C,35%
20,O=C(Nc1ccc2c(c1)OCCO2)c1ccc(Cl)cc1,69.5%

row,Compound,activity
1,Cc1cc(C)c2c(c1)/C(=C/C(=O)c1ccc(Br)s1)C(=O)N2,98%
2,COC(=O)c1ccccc1NC(=O)c1nc(S(=O)(=O)Cc2ccccc2)ncc1Cl,99.6%
3,COC(=O)c1ccc(NC(=O)C(=O)c2cccn2C)cc1,51.2%
4,COc1cccc2sc(N(C)c3ccccc3)nc12,61.2%
5,COc1cccc2c1C(CO)N1C(C#N)C3CC(C(=O)O)C(C1C2)N3C (stereo not given),83.8%
6,C/C(=N\Nc1nc2ccccc2[nH]1)c1ccc(N2CCOCC2)cc1,74.9%
7,Clc1ccc(-n2cnc3c(Cl)ncnc32)cc1Cl,79%
8,Cc1ccnc(NC(=O)/C=C/c2cccs2)c1,81.5%
9,CC(C)(C)c1ccc(-c2nc3cc(N)ccc3o2)cc1,80.5%
10,C/C(=N\NC(=O)c1ccc(F)cc1)c1ccccn1,61.7%
11,COc1ccc(C(=O)Nc2cc(C)on2)cc1,38.6%
12,COc1ccc(C(C(=O)NC2CCCC2)N(C(=O)c2snc(-c3ccc(F)cc3)c2N)c2ccc(F)cc2)cc1 (stereo not given),43.5%
13,COc1ccc2nc(-c3ccc(F)cc3)sc2c1,65.7%
14,O=C(N/N=C/c1ccc(-c2cccc(C(F)(F)F)c2)o1)c1cccc(F)c1,50.6%
15,O=C1C(=C2CCc3ccccc32)Cc2ccccc21,48.9%
16,Cc1ccc(/C=N/NC(=O)c2cc(C)oc2C)cc1,55%
17,CCn1c(=O)c([N+](=O)[O-])c(Cl)c2ccccc21,70.1%
18,O=C(Nc1ccc2c(c1)OCCO2)c1ccccn1,69.1%
19,C/C(=N\NC(=O)c1ccncc1)c1cccc(NC(=O)c2ccc(C(C)(C)C)cc2)c1,81.6%
20,O=C(Nc1nc2ccccc2[nH]1)c1ccc([N+](=O)[O-])cc1,35%
